Screening data deposited in PubChem BioAssay by several laboratories.
GRIN3A LBD mod = NR3A (human) ligand-binding domain modulation; 340,000 compounds, 2.5% hits; Tm shift relative to glycine control, % at 25 µM; NR3A LBD differential scanning fluorimetry, Tm shift; 0% = protein alone, 100% = glycine-bound protein; AID 1259313;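 active = melting temperature shift of at least 10% of the positive control shift, at one fixed dose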
Myeloid diff MLP = compounds promoting myeloid differentiation; ER-HoxA9 myeloid progenitors, lysozyme-GFP differentiation, flow cytometry; calls only at 10 µM; 360,000 compounds, 1% hits;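 active = normalized GFP-positive differentiation at or above the plate's own cutoff, the solvent-only control mean plus 3 SD; inconclusive = no clear call, values can overlap the other calls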;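 note: cells exposed to compound for four days before flow analysis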
rCAG RNA binder = binds r(CAG) RNA repeats; r(CAG) RNA repeat, TO-PRO-1 dye displacement fluorescence; inhibition, % at 3 µM; 370,000 compounds, 1.3% hits; AID 651821;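 active = inhibition above the plate cutoff, the mean of all test compounds on that plate plus 3 SD, cut at about 35% in these data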;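 note: higher means more dye released from RNA so lower well fluorescence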
MPTP inh = permeability transition pore inhibition | inhibition, % at 10 µM | AID 602449 | 360,000 compounds, 1.4% hits | isolated mouse mitochondria, Ca2+ swelling absorbance, 30 min;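 active = inhibition of 50% or more, scaled per plate between neutral and stimulator controls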
FAS TE block = blocks the thioesterase domain of human fatty acid synthase; recombinant FAS-TE, OMFH fluorogenic substrate, fluorescence endpoint; 360,000 compounds, 0.67% hits; AID 602261; P49327; inhibition, % at 15 µM;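 active = compounds whose normalised, plate-corrected inhibition of enzyme fluorescence in the single-dose primary screen is 50% or more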
A number is an active result; i = inactive; ? = inconclusive; nt = no result shown; + = active, no number. Compounds with a hit are over-represented: about 5.7% of the library has one in this group of screens.

SMILES	GRIN3A LBD mod	Myeloid diff MLP	rCAG RNA binder	MPTP inh	FAS TE block
Cc1ccc(-n2c(=O)c3sccc3n(CC(=O)NCc3ccco3)c2=O)cc1	i	i	i	i	i
COc1ccc(C=NNc2ccc([N+](=O)[O-])cn2)cc1	i	i	i	i	i
CCOc1cccc(C(=O)Nc2ccc3ccccc3c2)c1	30	i	i	i	i
CC(=O)c1c(C)[nH]c(C(=O)CN2C(=O)NC(C)(c3ccc4c(c3)OCCO4)C2=O)c1C (stereo not given)	32	i	i	i	i
O=C(CCCN1C(=O)C2CC=CCC2C1=O)Nc1cccc(F)c1 (stereo not given)	11	i	i	i	i
CC1=NOC(=O)/C1=C\c1ccc(-c2cccc(Cl)c2)o1	i	i	nt	i	i
O=C(NCCc1c[nH]c2ccccc12)OCc1cn(-c2cccc(C(F)(F)F)c2)nn1	nt	nt	i	nt	nt
NC(N)=NN=C1c2ccccc2-c2ccccc21	23	+	i	i	i
CC(=O)NCC(=O)OCC(=O)Nc1ccc(C(C)=O)cc1	13.1	i	i	i	i
O=C(Cc1ccccc1Cl)NCCN1C(=O)C2C3C=CC(C3)C2C1=O (stereo not given)	nt	nt	i	nt	nt
O=C(Nc1cccc(NC(=O)c2cccs2)c1)c1ccc(Br)cc1	13	i	i	i	i
COC(=O)C1=C(C)N(C)C(=NCc2ccc(OC)cc2)NC1c1cccc(F)c1 (stereo not given)	nt	nt	i	nt	nt
c1ccc(N=Nc2cn[nH]c2-c2ccco2)cc1	i	i	i	i	i
O=C(c1cc(COc2cccc(C(F)(F)F)c2)on1)N1CCCC1	nt	i	i	i	i
CCn1c(SCC(=O)c2c[nH]c3ccccc23)nnc1-c1cccs1	i	+	i	i	i
O=C(O)c1ccc(COc2ccc3ccccc3c2/C=C2/NC(=O)N(c3ccccc3)C2=O)cc1	i	i	74	i	i
Cc1cc2c([nH]c3ccccc32)c2c1OC(C)(C)C=C2	16.2	i	i	i	i
CCOc1ccc(NC(=O)Nc2ccc3c(c2)nnn3C)cc1	16	i	i	i	i
CCOC(=O)Cn1nc(C)c(NC(=O)c2cccc([N+](=O)[O-])c2)c1C	i	i	i	i	i
C#CCNC(=O)C[C@H]1C[C@@]2(C(=O)OC)C(=C[C@H](C(C)(C)C)O[C@@H]2C)N(Cc2ccc3c(c2)OCO3)C1=O	nt	nt	i	nt	nt
COC(=O)[C@@]12C[C@@H](CC(=O)NCCc3ccccc3OC)C(=O)N(Cc3cccc4ccccc34)C1=CCC(C)(C)C2	nt	i	i	i	nt
COc1cccc(/C=C2/Sc3ccc(C(=O)NCCCN4CCCC4)cc3NC2=O)c1	i	i	i	i	i
O=S(=O)(Nc1ccc(-n2cccc2)cc1)c1ccc(Cl)c(Cl)c1	34.7	i	i	i	i
CCOC(=O)Cn1cc(-c2ccccc2)nn1	i	i	i	i	i
CCCNC(=O)c1ccc2nc(-c3ccccc3)c(-c3ccccc3)nc2c1	i	i	i	i	i
SMILES	GRIN3A LBD mod	Myeloid diff MLP	rCAG RNA binder	MPTP inh	FAS TE block
CCCc1c(C(=O)N/N=C/C=C/c2ccccc2)nnn1-c1nonc1N	nt	i	i	i	i
Cc1ccc(Nc2nc(C)nc3c2oc2ccccc23)cc1	i	i	i	i	i
NC(=O)c1ccccc1NC(=O)Nc1ccc(F)c(Cl)c1	33	i	i	i	i
O=C(NNC(=O)c1cc(-c2ccccc2)nc2ccccc12)Nc1cccc(Cl)c1	26	i	i	i	i
C[C@@H]1CCCCO[C@H](CN(C)Cc2ccncc2)[C@@H](C)CN([C@H](C)CO)C(=O)c2cc(N(C)C)ccc2O1	nt	nt	i	nt	nt
O=C(CSc1nc(-c2ccccc2)nc2ccc(F)cc12)Nc1ccc(C(=O)O)cc1	16	nt	i	i	i
COc1cccc(/C=C(\C#N)C(=O)NC2CCS(=O)(=O)C2)c1 (stereo not given)	13	i	i	i	i
O=S(=O)(Nc1nc2ccccc2nc1NCc1ccco1)c1ccc(Cl)cc1	i	i	i	i	i
Cc1cc(C)cc(N=Cc2[nH]c3ccc(Br)c(Cl)c3c2O)c1	18	i	i	i	i
COc1ccc(NC(=O)CSc2nnnn2-c2ccc(F)cc2)cc1	14	i	i	i	i
CCOC(=O)CCSc1nc(C(C)(C)C)cc(C(F)(F)F)c1C#N	i	i	i	i	i
COc1cccc(NC(=O)c2cccc(Cl)c2)c1	28	i	i	i	i
Cc1ccnc(SCCn2c(N3CCC(C)CC3)nc3c2c(=O)[nH]c(=O)n3C)n1	12.8	i	i	i	i
O=C(C1CCC1)N1CCCc2cc(S(=O)(=O)N3CCN(c4ccccc4)CC3)ccc21	i	i	i	i	i
CN1C[C@@H]2[C@@H]3C(=O)N(C)C(=O)[C@@H]3[C@](Cc3ccccc3)(C1=O)N2C(=O)c1ccccc1	i	+	i	i	i
CCn1nnc(-c2ccccc2NS(=O)(=O)c2ccc(C(=O)OC)cc2)n1	12	i	i	i	i
